Hits are enriched below; roughly 2.4% of the tested compounds scored in any of these assays.
POLB inh = qHTS Assay for Inhibitors of DNA Polymerase Beta; actives 1.3% (n = 340,000); P06746; Pol beta primer extension/strand displacement, fluorescence kinetic; Potency, µM (titrated, usually from 114 µM), for inactives: at the top dose activity change, negative = inhibition, hits mostly inhibitors; AID 485314, 2010; also: % is scaled to controls: 0 for no effect and ±100 for the full control effect
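Values derive from four-parameter Hill fits of normalized kinetic data: reads at 0 and 10 min following addition of 50 nM substrate to 10 nM Pol beta preincubated 15 min with compound.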
Pol eta inh = qHTS for Inhibitors of Polymerase Eta; DNA polymerase eta (Homo sapiens), Q9Y253; recombinant Pol eta, fluorescent DNA replication assay; Potency, µM (top dose mostly 114 µM), for the others: top-dose activity change, negative = inhibition, actives largely listed as inhibitors; actives 1.2% (n = 390,000); AID 588591, 2011; also: % is scaled to controls: 0 for no effect and ±100 for the full control effect
Target sequence (Q9Y253 whole entry, looked up): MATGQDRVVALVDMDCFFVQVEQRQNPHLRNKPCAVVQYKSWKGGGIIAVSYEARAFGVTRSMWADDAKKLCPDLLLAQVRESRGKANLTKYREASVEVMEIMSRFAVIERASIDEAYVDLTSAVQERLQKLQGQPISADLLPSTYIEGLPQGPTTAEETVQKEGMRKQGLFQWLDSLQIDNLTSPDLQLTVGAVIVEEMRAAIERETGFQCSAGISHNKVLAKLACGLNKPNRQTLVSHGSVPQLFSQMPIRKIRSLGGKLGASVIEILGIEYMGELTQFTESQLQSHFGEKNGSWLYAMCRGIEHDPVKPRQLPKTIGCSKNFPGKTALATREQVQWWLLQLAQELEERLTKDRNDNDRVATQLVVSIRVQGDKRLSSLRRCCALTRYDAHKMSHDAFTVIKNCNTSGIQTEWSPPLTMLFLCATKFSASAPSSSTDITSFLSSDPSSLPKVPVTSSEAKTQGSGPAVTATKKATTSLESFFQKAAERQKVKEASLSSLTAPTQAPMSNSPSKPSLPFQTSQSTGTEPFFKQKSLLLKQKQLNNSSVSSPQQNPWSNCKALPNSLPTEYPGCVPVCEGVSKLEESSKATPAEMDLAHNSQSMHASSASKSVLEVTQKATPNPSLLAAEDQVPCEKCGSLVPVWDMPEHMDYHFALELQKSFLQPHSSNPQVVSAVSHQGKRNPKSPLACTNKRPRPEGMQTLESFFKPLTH
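Fluorescent replication assay: 50 nM final substrate added after a 15 min room-temperature compound preincubation with 10 nM enzyme. Signal taken at 0 min and again at 10 min.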
POLI inh = qHTS for Inhibitors of Polymerase Iota; AID 588590, 2011; Pol iota fluorescent replication assay, 10 min; Potency, µM (top dose mostly 115 µM), inactives show at the top dose activity, negative = inhibition, usual class: inhibitors; actives 1% (n = 390,000); DNA polymerase iota (Homo sapiens), Q9UNA4
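Fluorescent replication assay read twice, at 0 min and 10 min after adding 50 nM (final) substrate. Enzyme (10 nM) and compounds were first incubated 15 min at room temperature; enzyme-free buffer wells were negative controls.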
Pol kappa inh = qHTS for Inhibitors of Polymerase Kappa; purified Pol kappa, fluorescent DNA synthesis assay, 10 min; actives 0.53% (n = 400,000); DNA polymerase kappa (Homo sapiens), Q9UBT6; Potency, µM (series often up to 107 µM), for inactives: top-dose activity, negative = inhibition, actives largely listed as inhibitors; also: % is scaled to controls: 0 for no effect and ±100 for the full control effect
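10 nM Pol kappa preincubated 15 min at room temperature with compounds, then reaction started with substrate at 50 nM final. Fluorescence read kinetically at 0 and 10 min; buffer-only wells served as negative control.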
GLS inhibitor = qHTS for Inhibitors of Glutaminase (GLS) | GLS enzymatic activity, qHTS titration | Potency, µM (top dose mostly 45.5 µM), for inactives: at the highest dose activity change, negative = inhibition, actives largely listed as inhibitors | actives 0.21% (n = 410,000); also: % is scaled to controls: 0 for no effect and ±100 for the full control effect
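Human kidney-isoform GLS in 45 mM KH2PO4 pH 8.2, 0.02% Tween-20, with compound, started with 1mM L-Glutamine (added stock). Glutamate oxidase/HRP/Amplex red coupled fluorescence read at start and after 30 min at RT.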
APE1 inh = qHTS Assay for Inhibitors of the Human Apurinic/apyrimidinic Endonuclease 1 (APE1); DNA repair nuclease/redox regulator APEX1 (Homo sapiens), P27695; recombinant APE1, TAMRA/BHQ-2 abasic DNA cleavage fluorescence; Potency, µM (titrated, usually from 65.8 µM), for inactives: at the top dose activity change, negative = inhibition, usual class: inhibitors; actives 0.35% (n = 350,000); AID 2517, 2012;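 also: plate controls were vehicle for no effect and reference inhibitor for full effect; nearly all actives have a fitted effect of over 55% in size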
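Compound pre-exposure to 0.75 nM APE1, 15 min at ambient temperature. Reaction initiated with 50 nM TAMRA/BHQ-2 THF substrate, read immediately in kinetic mode, 525 nm excitation, 598 nm emission.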
* hit, by the source's call; ? = inconclusive; nt = not tested or not shown; [ ] = remark or other dose. Calls follow the shape of the dose curve; as a rule, active = well fitted curve in the direction sought with a large enough effect; inconclusive = small, poorly fitted or top-dose-only effect, or another doubt; inactive = no such curve, though single readings can be large; an effect the other way counts as inactive or inconclusive. Potency is read from the fitted curve at half-maximal effect.

SMILES	POLB inh	Pol eta inh	POLI inh	Pol kappa inh	GLS inhibitor	APE1 inh
Cc1ccc(S(=O)(=O)N2CCN(C(=O)C3COc4ccccc4O3)CC2)cc1C (stereo unspecified)	0.1%	-9.6%	-9.6%[58.9 µM]	-18.9%	-0.4%	-1.0%
Cc1cc(C)nc(SCc2ccc(C(=O)N/N=C/c3ccco3)cc2)n1	14.1µM*	-4.3%	99.7%	-2.7%	1.3%	-6.9%
Nc1ccc2nc(-c3ccc(-c4nc5ccc(N)cc5[nH]4)cc3)[nH]c2c1	-15.2%	-18.6%	?	50.1µM*	8.2%	-41.5%
O=C(O)COc1ccccc1C1Nc2ccccc2-c2nnc(SCc3ccc(Cl)cc3)nc2O1 (stereo unspecified)	2.51µM*	-4.9%	-7.2%	-18.7%	9.5%	nt
COc1cc(C(=O)NC2=NCCS2)ccc1OCc1c(C)noc1C	?	-2.8%	10.6%	-1.6%	-3.6%	-0.7%
OCC(CO)(CO)N=Cc1c(O)ccc2ccccc12	22.5%	-6.0%	?	-1.2%	5.3%	9.8%
O=C(Cc1ccccc1)NNC(=O)c1ccc(NC(=O)c2ccccc2)cc1	20µM*	-14.6%	?	-12.6%	1.1%	?
Cc1nnc(SCC(=O)Nc2sccc2C#N)s1	31.6µM*	25.1µM*	39.8µM*	50.1µM*	-8.1%	1.4%
CCCCOc1ccc(Nc2cc(Cl)ccc2C(=O)O)cn1	39.8µM*	-13.3%	74.8%	-1.9%	6.3%	-3.7%
O=C(Nc1ccccc1)c1ccc(N2CCN(c3ccccn3)CC2)c(S(=O)(=O)N2CCOCC2)c1	-19.8%	-18.2%	89.1µM*	-12.5%	-6.4%	-2.5%
COCCNC(=O)C(c1ccc(Cl)cc1)N(Cc1ccco1)C(=O)CCC(=O)Nc1ccccn1 (stereo unspecified)	33.6%	-9.2%	157.3%	-13.8%	2.3%	6.4%
COc1ccc(C=C2CS(=O)(=O)CC(=Cc3ccc(OC)cc3)C2=O)cc1	nt	50.1µM*	nt	nt	-10.8%	nt
Cc1ccc(S(=O)(=O)N2[C@@H](c3ccc(Cl)cc3)C(C(=O)O)=CC[C@H]2c2ccc(Cl)c(Cl)c2)cc1	nt	89.1µM*	?	-16.3%	20.7%	-5.1%
CCCCCC(=O)Nc1cccc(C2=NOC3(C2)C[C@H](C(N)=O)N(C(=O)CC#N)C3)c1 (stereo partly specified)	39.8µM*	nt	nt	nt	nt	-2.6%
Cn1nc(C(=O)NCCc2ccc(S(N)(=O)=O)cc2)c2c1-c1ccccc1S(=O)(=O)C2	-0.6%	-13.4%	3.4%	5.2%	1.3%	-6.5%
COc1cccc(NC(=O)Cn2nnc(C(=O)Nc3ccccc3)c2N)c1	8.0%	-4.8%	0.2%	-13.2%	-6.5%	-4.7%
CCCCC(=O)Nc1sc2c(c1-c1nc3ccccc3s1)CCN(C(C)=O)C2	-1.5%	nt	nt	nt	nt	-5.2%
COc1ccc(NS(=O)(=O)c2cn(C)c(=O)n(C)c2=O)c(OC)c1	30.3%	20.7%	1.6%	-9.4%	36.2%	2.6%
CC(=O)Nc1ccc(CC(=O)Nc2ccc3c(c2)OC2(CCCC2)O3)cc1	nt	-10.7%	nt	nt	3.4%	nt
N#C/C(=C\c1ccc(-c2ccc(C(=O)O)cc2)o1)C(=O)NCC1CCCO1 (stereo unspecified)	15.8µM*	12.6µM*	?	?	-5.4%	?
CSc1cccc(NC(=O)CC(C)n2ccnc2)c1 (stereo unspecified)	-18.5%	-17.6%	6.0%	-8.5%	0.8%	9.2%
O=C(Nc1ccc(-c2nc3ccccc3s2)c(O)c1)c1ccc(Br)cc1	-0.6%	-23.7%	13.8%	-5.1%	-7.2%	nt
Cc1ccc(-c2noc(-c3ccc(N4CCCCC4C)c([N+](=O)[O-])c3)n2)cc1 (stereo unspecified)	1.7%	0.9%	-29.0%	-6.9%	-10.9%	nt
O=C(OCc1ccc([N+](=O)[O-])cc1)C1CC(=O)N(CCc2ccccc2)C1 (stereo unspecified)	nt	-7.3%	8.6%	-13.7%	-6.2%	-1.7%
O=C(CSc1nnc(CNC(=O)c2c(F)cccc2F)o1)NCc1ccco1	25.1µM*	?	?	-29.3%	-0.2%	10.6µM*
Cc1cc(C)cc(N2C(=O)CC(N3CCOCC3)C2=O)c1 (stereo unspecified)	4.3%	4.3%	27.5%	2.0%	-0.3%	-8.0%
